# According to ChEMBL document CHEMBL3988442, “University of Dundee, Small-Polar-MMV Screening Library” (2021):
# Out of some 48,000 compounds screened, about 13,000 (27%) showed an effect of 50% or more. Some of the results follow.
# System: Wolbachia pipientis
# Test: Anti-Wolbachia Cell-Based Screen
# Assay type: functional
# Parameters: scale not given: in the data most compounds retested in dose-response had high values
# Details: 5 µM
row,SMILES,Percent Effect
1,Cc1cccc(CN2C[C@H]3C[C@H](C(=O)NCc4cccnc4)[C@@H](C2)O3)c1.O=C(O)C(F)(F)F.O=C(O)C(F)(F)F,-0.193%
2,Cc1cnc(C(C)(C)NC(=O)NCc2cccnc2OC(C)C)s1,-10.8%
3,COc1ccc(C(C(=O)O)N2CCN(C3CCCC3)CC2)cc1C (configuration not stated),19.06%
4,Cc1cc(O)nc(C2CCN(C(=O)CO)CC2)n1,98.46%
5,CCn1cc(C(=O)Nc2ccc(C)cc2C(=O)NC)cn1,-4.213%
6,O=C(NCCN1CCOCC1)c1ccc(-c2ccccc2)[nH]c1=O,-12.34%
7,Cc1ccc2c(c1)C(N1CCOCC1)CC21CCNCC1 (configuration not stated),-7.905%
8,O=C(Cc1cccs1)N1C[C@@H]2CC[C@H](C1)N(Cc1ccccn1)C2=O,15.92%
9,Cn1ncc2c(=O)[nH]c(N3CCN(C(=O)c4ccsc4)CC3)nc21,8.888%
10,CCN(Cc1cccc(Cl)c1)Cc1nc2c(cnn2C)c(=O)[nH]1,6.587%
11,N#Cc1ccc(CS(=O)(=O)NC(=O)c2ccc3c(c2)COC3)cc1,-4.05%
12,CC(c1ccc(C(F)(F)F)cc1)N1CCN(CCS(C)(=O)=O)CC1 (configuration not stated),-14.82%
13,Cc1nc(CSc2nc(=O)ccn2C(C)C)cs1,-10.57%
14,CCN1CCCN(C(=O)c2cnc(OC(C)C)c(Cl)c2)CC1,20.31%
15,Cc1n[nH]c(SCC(=O)N[C@@H](C)C(N)=O)n1,-9.569%
16,O=C(O)C(F)(F)F.O=C1CCCC2(CCN(C(=O)c3ccccn3)CC2)N1,4.079%
17,CC(C)Nc1cccc(CNC(=O)N2CCC[C@@H]2CO)c1,-12.14%
18,O=C(O)C(F)(F)F.O=C1CC[C@H]2[C@H](CCN2c2ccccn2)N1CC1CCOCC1,-16.88%
19,COc1cccc(CCNC(=O)CN2CCN(C)CC2C)c1 (configuration not stated),5.841%
20,O=C(CC1CCCC1)NCCNCc1cccc2c1OCCO2,-15.98%
21,O=C(N1CCCC1)N1CCC2(CC1)CN(c1cccnc1)C(=O)CO2.O=C(O)C(F)(F)F,93.48%
22,COc1ccc(F)cc1C(=O)N1CCn2c(nnc2C(F)(F)F)C1,-12.82%
23,CCN(CC)c1ncnc2c1CCN(CC1CCOCC1)CC2.O=C(O)C(F)(F)F,-1.394%
24,CS(=O)(=O)N1CC[C@]2(C[C@@H](Oc3ccccn3)CO2)C1.O=C(O)C(F)(F)F,-15.23%
25,CN(CCCc1nccn1C)c1nccc(-c2cc(C(=O)O)ccn2)n1,93.19%

row,SMILES,Percent Effect
1,CC(CC#N)N(C)Cc1ccccc1F (configuration not stated),11.31%
2,CC(NC(=O)NCCOc1ccc(Cl)cc1)c1nncn1C (configuration not stated),7.354%
3,CN(C)C(=O)C1CCCN(C(=O)c2ccccc2-n2cc(CN)cn2)C1 (configuration not stated),125.8%
4,COCc1noc(-c2ccc(N(C)Cc3ccc(C)o3)nc2)n1,-8.335%
5,CC(c1cc(O)nc(NC2CCCC2)n1)n1ncc2ccccc2c1=O (configuration not stated),143.5%
6,O=C(O)C1(n2ccc(-c3ccco3)n2)CCN(Cc2cccnc2)CC1,100.5%
7,O=C(c1ccc2cccc(F)c2n1)N1CCN(CCn2cncn2)CC1,-17.81%
8,O=C(C1CC1)N1CC[C@H](c2nc3ccccc3o2)C1,7.952%
9,Cn1cc(C(O)CNC(=O)c2cc(Br)ccc2Cl)cn1 (configuration not stated),133.1%
10,Cc1n[nH]c(C2CN(C(=O)c3ccc4c(c3)COC4)CCO2)n1 (configuration not stated),-48.4%
11,Cc1nc(C)n(CC2CCCCN2Cc2nnc(C3CC3)o2)n1 (configuration not stated),1.656%
12,O=C(Cc1ccc2c(c1)OCC2)Nc1nc(C(F)(F)F)n[nH]1,131.9%
13,COC(=O)N1CCC(Oc2ccc(C(=O)NCCN(C)C)cc2Cl)CC1,19.93%
14,Cc1sc(-n2cnnn2)c(C(=O)NC(C)C)c1C,78.35%
15,CC(C)N(C)CC(=O)N1CCCC(c2ccc(C(=O)O)cc2)C1 (configuration not stated),-10.1%
16,Cc1ccc(CNC(=O)N2CCN(Cc3ccsc3)CC2)n1C,2.843%
17,COc1cccc(C(CO)NC(=O)Cc2cccc(C)c2)c1 (configuration not stated),-8.321%
18,COc1c(CNC2CCc3ccccc32)c(C)nn1C (configuration not stated),132.3%
19,CC(=O)N1CCN(Cc2ccc(C)o2)CC2(CC(=O)N(C)C2)C1.O=C(O)C(F)(F)F (configuration not stated),88.46%
20,CC[C@H](C)[C@H](N)C(=O)N1CC(=O)c2sc(NC3CCCCC3)nc2C1,89.49%
21,CCC(CO)N(Cc1ccccn1)Cc1c[nH]nc1-c1ccc(F)cc1 (configuration not stated),-3.197%
22,CC(c1ccccc1)N(C)CC(=O)NCCC#N (configuration not stated),10.46%
23,CCC[C@@H]1CN(Cc2ccc(C(F)(F)F)nc2)C[C@H]1C(=O)O,8.814%
24,Fc1cccc(C(NCc2ncc[nH]2)c2ccccn2)c1 (configuration not stated),-5.246%
25,O=C(C1CCCO1)N1CCc2nnc(Cn3cccc3)n2CC1 (configuration not stated),-14.83%

row,SMILES,Percent Effect
1,O=C(Nc1cc(-c2ccccn2)no1)C1CC1,-13.86%
2,COCCCNc1cc(C(=O)N2CCOCC2)ccc1C,15.11%
3,CCc1nn(C)c(Cl)c1CN1CCCC2(CC1)CN(C)C(=O)O2 (configuration not stated),89.96%
4,CCn1c(C2CCN(C(=O)c3ccc4cc[nH]c4c3)CC2)n[nH]c1=O,3.076%
5,Cn1cc(C(=O)NCC2CCN(C(=O)NC3CC3)CC2)cn1,82.18%
6,COc1cccc(COCC(=O)NC(C(N)=O)c2ccccc2F)c1 (configuration not stated),9.878%
7,Cn1cccc1C(=O)NCc1cn2c(n1)CN(c1ncccn1)CC2,-46.58%
8,O=C(c1ccn(-c2cccc(F)c2)n1)N1CCN(CC2CC2)CC1,1.903%
9,COc1cccc(-c2nc3c([nH]2)CCNC3)c1F,-6.974%
10,Cc1ncsc1CCN(C)Cc1ccc(CO)o1,-28.69%
11,CN1CC[C@]2(CN(CC3CCOC3)C[C@H]2c2ccccc2)C1=O.O=C(O)C(F)(F)F (some centres not stated),100.2%
12,O=C(O)C1CCCCN1C(=O)c1cccc(C(F)(F)F)c1 (configuration not stated),1.382%
13,Cc1ccc(-c2nc(CN3CCc4c(ncn4C)C3)cs2)o1,0.8085%
14,Cc1ccc(C)c(CN(C)Cc2nnc3ccccn23)c1,-4.756%
15,COCCOc1ccc(CNc2nc3ccccc3o2)cn1,106.2%
16,Cc1nc(C2CCN(C(=O)c3ccc(Cl)s3)CC2)cc(=O)[nH]1,-8.54%
17,CC(NS(=O)(=O)N(C)C(C)C)C(=O)N(C)C (configuration not stated),-8.822%
18,Cc1nc2sccn2c1CN(CCCN(C)C)Cc1ccco1.O=C(O)CC(O)(CC(=O)O)C(=O)O,131.3%
19,CO[C@H]1CCN(Cc2cnn(C)c2)[C@@H]2CN(Cc3cccnc3)C[C@H]12.O=C(O)C(F)(F)F.O=C(O)C(F)(F)F.O=C(O)C(F)(F)F,4.089%
20,O=C(NCCNc1ncccn1)C1CCCC1,120%
21,O=C(CCNc1ncc2c(n1)CCN2c1ccccc1)N1CCCC1,15.12%
22,COc1ccc2c(c1)CC(NCCCn1cc(C)cn1)CC2 (configuration not stated),28.69%
23,Cc1ncc2c(n1)CN(Cc1ncc(C(C)(C)C)o1)CC2,13.07%
24,OC(CN(Cc1ccccc1)Cc1cccnc1)c1cccs1 (configuration not stated),-7.082%
25,CN1CSC[C@H]1C(=O)N1CCC(CCc2ccccc2)CC1,-22.77%

row,SMILES,Percent Effect
1,Cc1nc2n(n1)CC(NCC(=O)N(C)Cc1cccs1)CC2 (configuration not stated),8.702%
2,COc1ccc(S(=O)(=O)NCC(N)c2ccccc2)c(C)c1.Cl (configuration not stated),-12.16%
3,CCCC(=O)N(C)Cc1nc(N2CCCC2)ncc1-c1ccncc1.Cl,137.6%
4,CC[C@H](C)[C@H](NC(=O)c1ccccc1-n1cnnn1)C(=O)OC,39.09%
5,CCOC(=O)N1CCN(C(=O)C2CC(=O)N(c3ccccc3Br)C2)CC1 (configuration not stated),18.95%
6,O=C(O)C(F)(F)F.O=C(O)C(F)(F)F.c1cncc(N2CCCn3nnc(CN4CCCCC4)c3C2)c1,109.4%
7,Cc1ccc(NC(=O)CCC2CC2)cc1N1CCOC1=O,-7.551%
8,Cn1cnnc1CC1CCN(Cc2c(Cl)cncc2Cl)CC1,-0.137%
9,COc1cc(C(=O)NS(=O)(=O)c2ccc(C#N)cc2)ccc1C,127.1%
10,CCn1ccnc1CN1CCN(c2ncnc3ccsc23)CC1C (configuration not stated),11.61%
11,CC1(C)CNC(=O)c2nc(CCN3CCOCC3)[nH]c2C1,-31.15%
12,COCc1ncc(CN(Cc2ccncc2)Cc2ccc(C)s2)cn1,12.8%
13,Cn1ncnc1CCNC(=O)c1cc(Cl)c(Cl)n1C,-10.92%
14,CN(C)C(C(=O)Nc1nccs1)c1c(F)cccc1Cl (configuration not stated),-1.745%
15,COC(=O)CCC(=O)N1CCC2(CN(Cc3ccccc3F)C2)C1,106.8%
16,CSCc1nc(CCNC(=O)C2CCCN(C(C)=O)C2)cs1 (configuration not stated),1.152%
17,Cc1ccc2c(n1)N(Cc1cccnc1)CCN(C(=O)C1CCC1)C2.O=C(O)C(F)(F)F.O=C(O)C(F)(F)F,-8.761%
18,CCOCCn1c(=O)n(Cc2ccccc2F)c2cc(C(=O)O)cnc21,-1.705%
19,CNC(=O)[C@H]1C[C@@H]2CN(Cc3cccc(C)c3)C[C@H]1O2.O=C(O)C(F)(F)F,116.6%
20,CCN1CCn2c(C)cnc2C12CCN(C(=O)NC)CC2.O=C(O)C(F)(F)F,106.5%
21,Fc1ccc(-c2cc(NCCC3CCOC3)n3nccc3n2)cc1 (configuration not stated),40.16%
22,CN(CCNC(=O)Nc1ccncc1)C1CCCCC1,-10.45%
